According to PubChem BioAssay AID720648 (The Scripps Research Institute Molecular Screening Center, 2013):
Hit rate of the full screen: of about 370,000 compounds, about 3,100 (0.84%) were called active.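 How the source made its calls: active means inhibition above the mean of compounds lying between control limits plus 3 SD, set per campaign (cut at about 8.5% in these data); inactive means the rest.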 The full list was thinned out, with actives kept by preference.

These compounds were tested against Disintegrin and metalloproteinase domain-containing protein 17 (Homo sapiens) (UniProt P78536) (assay: ADAM17 inhibitors, primary screen, biochemical, QFRET (AID 720648;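 further: 0% = DMSO-only wells as the low control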)). Conditions: recombinant ADAM17, EDANS/DABCYL FRET peptide cleavage; at 6.95 µM; stronger effect = higher value.
Disintegrin and metalloproteinase domain-containing protein 17 (Homo sapiens), sequence (P78536 215-824 limits assumed): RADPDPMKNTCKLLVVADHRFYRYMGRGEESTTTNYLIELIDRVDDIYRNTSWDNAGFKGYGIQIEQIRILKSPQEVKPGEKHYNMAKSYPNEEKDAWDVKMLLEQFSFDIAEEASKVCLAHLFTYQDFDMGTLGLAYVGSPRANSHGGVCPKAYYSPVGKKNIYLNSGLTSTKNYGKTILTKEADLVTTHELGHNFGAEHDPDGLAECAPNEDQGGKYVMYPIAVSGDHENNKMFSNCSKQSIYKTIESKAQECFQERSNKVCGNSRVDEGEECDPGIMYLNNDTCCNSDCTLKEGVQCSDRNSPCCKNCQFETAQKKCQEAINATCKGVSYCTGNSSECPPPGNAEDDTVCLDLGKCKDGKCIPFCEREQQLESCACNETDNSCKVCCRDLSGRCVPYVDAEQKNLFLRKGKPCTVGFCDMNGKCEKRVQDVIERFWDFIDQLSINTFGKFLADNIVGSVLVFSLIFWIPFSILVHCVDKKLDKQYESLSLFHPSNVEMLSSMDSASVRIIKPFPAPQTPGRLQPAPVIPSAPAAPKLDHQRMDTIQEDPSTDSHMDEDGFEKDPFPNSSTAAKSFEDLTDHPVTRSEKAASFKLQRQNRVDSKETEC
With `O=C(Nc1ccc(Br)cc1)OCCN1C(=O)CCC12CCC(c1ccccc1)CC2` (stereo not given) the inhibition was -0.94% (inactive).
With `O=C(Nc1ccc(F)cc1)N1CCCC(c2nc3c(nnn3Cc3ccccc3Cl)c(=O)[nH]2)C1` (stereo not given) the inhibition was -4.29% (inactive).
In the case of `CN(C(=O)c1cccc(NC(=O)Cc2cccc(NC(=O)C3CCCN(C(=O)C4CC4)C3)c2)c1)C1CCC1` (stereo not given), the inhibition is reported as -2.72% (inactive).
With `FC(F)(F)c1cccc(Cn2ccc3ccc(-c4ccc5ccn(Cc6ccccc6)c5c4)cc32)c1` the inhibition was -14.4% (inactive).
In the case of `COc1ccc(S(=O)(=O)N2CCN(C(C)C(=O)Nc3ccc(C(C)C)cc3)CC2)cc1` (stereo not given), the inhibition is reported as 12.4% (active).
`CC(=O)c1cc(-c2ccc3ccccc3c2)c(=O)n2c1CCC2` was tested, and the inhibition was -8.84% (inactive).
For `CCN=C1SC(CC(=O)Nc2ccc(C)cc2)C(=O)N1CC` (stereo not given), the inhibition was -7.43% (inactive).
`COc1ccc(C(=O)NN2C(=O)C3C(c4ccccc4)C=CC(c4ccccc4)C3C2=O)cc1` (stereo not given) was tested, and the inhibition was 13.9% (active).
With `O=C(CN1CCC(NC(=O)NCc2ccccc2)CC1)Nc1ccc2c(c1)OCCO2` the inhibition was -4.62% (inactive).
`CCc1cccc(NC(=O)COC(=O)C2CCN(c3ccc(C(F)(F)F)cn3)CC2)c1` was tested, and the inhibition was 8.96% (active).
For `O=C(Nc1cc(Cl)cc(Cl)c1)OCCN1CCCC12CCC(c1ccccc1)CC2` (stereo not given), the inhibition was 1.56% (inactive).
For `CC[C@@H](CCC(=O)N(c1ccccc1)c1ccccc1)C1CC1`, the inhibition was -3.63% (inactive).
In the case of `CC1(Cc2cccc(C#N)c2)C(=O)Nc2ccc(-c3cccc(C(F)(F)F)c3)cc21` (stereo not given), the inhibition is reported as 11.2% (active).
For `CC(C)(C)NC(=O)C(c1cccnc1)N(C(=O)c1cnco1)c1ccc(C(C)(C)C)cc1` (stereo not given), the inhibition was -6.7% (inactive).
For `CS(=O)(=O)Nc1cccc(C2=NN(S(=O)(=O)c3ccccc3)C(c3cccs3)C2)c1` (stereo not given), the inhibition was 8.71% (active).
`CCC[C@H]1C(=O)CC[C@@]23CCCN2C(=O)CCC[C@@H]13` was tested, and the inhibition was -0.61% (inactive).
In the case of `COc1cc(NC(=O)C2CCCN(S(=O)(=O)c3ccc(C(C)(C)C)cc3)C2)cc(OC)c1` (stereo not given), the inhibition is reported as 3.29% (inactive).
For `COc1cccc(CNc2nc(NCc3cccs3)nc3ccsc23)c1`, the inhibition was 0.1% (inactive).
In the case of `O=C(COc1cc(Cl)c(Cl)cc1Cl)NC(=O)NC1CCCC1`, the inhibition is reported as -3.67% (inactive).
For `N#Cc1nc(Cc2cccc3ccccc23)oc1NCc1ccc2c(c1)OCO2`, the inhibition was 9.51% (active).
For `O=C(COC(=O)c1ccc(NS(=O)(=O)c2cccs2)cc1O)Nc1ccc(F)cc1`, the inhibition was 8.44% (inactive).
With `C=CCn1c(SCC(=O)Nc2ccc(NC(C)=O)cc2)nc2sc(C)c(C)c2c1=O` the inhibition was -2.65% (inactive).
With `COc1ccc(CNS(=O)(=O)c2cc(-c3cc(C)no3)ccc2C(C)C)cc1` the inhibition was 3.19% (inactive).
With `O=C(CSc1nnc(-c2cccs2)n1Cc1ccco1)c1ccc2c(c1)OCO2` the inhibition was 1.24% (inactive).
`COc1cccc(N(C)C(=O)[C@@H](C)[C@@H](O)c2ccc3ccccc3c2)c1` was tested, and the inhibition was -0.07% (inactive).
For `COC(=O)[C@]12C[C@H](CC(=O)NCc3ccccc3)C(=O)N(CCC3=CCCCC3)C1=C[C@H](C(C)C)O[C@@H]2C1CC1`, the inhibition was 6.48% (inactive).
`COc1cccc(/C=C2\CC3(OC(C)=O)CCCN2C3)c1` (stereo not given) was tested, and the inhibition was 3.86% (inactive).
For `CCCCOCCCNC(=O)C[C@H]1C[C@@]2(C(=O)OC)C(=C[C@H](COCc3ccccc3)O[C@@H]2C)N(Cc2cccc3ccccc23)C1=O`, the inhibition was 6.38% (inactive).
In the case of `Cc1ccc(-n2c(SCC(=O)Nc3ccc(S(=O)(=O)Nc4nccs4)cc3)nnc2-c2ccccn2)cc1`, the inhibition is reported as 2.5% (inactive).
`Cc1ccccc1C(=O)Nc1ccccc1Sc1ccccc1` was tested, and the inhibition was 10.4% (active).
`CC(C)C(C#CC1CC1)N(Cc1ccc2c(c1)OCO2)C(N)=NC(=O)/C=C/c1cccc(C(F)(F)F)c1` (stereo not given) was tested, and the inhibition was -3.71% (inactive).
For `CCCC1CCC2(CCCN2CCOC(=O)NCc2ccccc2)CC1` (stereo not given), the inhibition was -6.91% (inactive).
`Cc1cccc(OCCC(=O)OCc2csc(CC(=O)Nc3ccccc3C)n2)c1` was tested, and the inhibition was -0.41% (inactive).
In the case of `CCOc1ccc(-n2c(SCC(=O)Nc3cc(C)c(NC(=O)c4ccccc4)cc3OC)nnc2-c2cccc(Cl)c2)cc1`, the inhibition is reported as 6.75% (inactive).
In the case of `CC(=O)N1CCc2cc(S(=O)(=O)NCCC(=O)N3CCCC3)ccc21`, the inhibition is reported as -3.27% (inactive).
In the case of `CS(=O)(=O)Nc1cccc(C2=NN(C(=O)c3cccc(F)c3)C(c3cccs3)C2)c1` (stereo not given), the inhibition is reported as 1.09% (inactive).
In the case of `C#CCNC(=O)C[C@H]1C[C@@]2(C(=O)OC)C(=C[C@H](C(C)C)O[C@@H]2C2CC2)N(Cc2ccco2)C1=O`, the inhibition is reported as -2.14% (inactive).
For `COC(=O)c1ccccc1-n1cc(COC(=O)NCCc2ccccc2)nn1`, the inhibition was -7.96% (inactive).
With `COc1cccc(NC(=O)C2C(c3ccccc3)C2(Cl)Cl)c1` (stereo not given) the inhibition was 9.55% (active).
For `Cc1cc(=O)[nH]c(SCC(=O)Nc2ccc(F)cc2F)n1`, the inhibition was 6.65% (inactive).
With `N#Cc1ccccc1OC[C@@H](O)CN1CCC(C(O)(c2ccccc2)c2ccccc2)CC1` the inhibition was -1.12% (inactive).
In the case of `O=C(CSc1nnc(COc2ccccc2)n1-c1ccc(Cl)cc1)Nc1ccc2c(c1)OCO2`, the inhibition is reported as 1.36% (inactive).
`O=C1[C@H]2[C@@H](c3ccc(C(F)(F)F)cc3)N[C@]3(CCCN(Cc4ccc(Cl)cc4)C3=O)[C@H]2C(=O)N1Cc1ccccc1` was tested, and the inhibition was 6.3% (inactive).
In the case of `Cc1ccc([C@H]2C[C@H](O)[C@@H](n3cc(COC(=O)c4ccccc4)nn3)CN2C(=O)C2CCCCC2)cc1`, the inhibition is reported as -1.37% (inactive).
With `COc1ccccc1C(=O)NC(=S)NC12CC3CC(CC(C3)C1)C2` the inhibition was -0.66% (inactive).
With `CCC(=O)Nc1ccc2c(c1)C(=O)N(C)[C@H]1CC[C@H](CC(=O)NCCOC)O[C@@H]1CO2` the inhibition was -1.85% (inactive).
With `O=C(COC(=O)c1ccc2c(c1)OCCO2)NCc1ccccc1Cl` the inhibition was -2.66% (inactive).
`Cc1ccc(OCc2nnc(SC/C=C/c3ccccc3)n2Cc2ccco2)cc1` was tested, and the inhibition was 10.7% (active).
`COc1ccc(Cn2ccc3ccc(-c4ccc5ccn(Cc6ccccc6C)c5c4)cc32)cc1` was tested, and the inhibition was -14.6% (inactive).
`CC(C)(C)OC(=O)N1CCC(NC(=O)c2[nH]cnc2C(=O)N[C@@H](Cc2ccccc2)C(=O)OCc2ccccc2)CC1` was tested, and the inhibition was 14.3% (active).
For `O=C(NCCc1c[nH]c2ccccc12)OCc1cn(-c2c(F)cccc2F)nn1`, the inhibition was -1.78% (inactive).
For `Cc1ccc(NC(=O)c2cc(C)nn2-c2ccccc2)c(C)c1`, the inhibition was 3.11% (inactive).
For `Clc1ccc(C(Cn2ccnc2)OCc2ccsc2Cl)c(Cl)c1` (stereo not given), the inhibition was 8.72% (active).
`Cc1cccc(N2C(=O)N3[C@H](c4ccc(F)cc4)[C@@H]4C(=O)N(C5CCCCC5)C(=O)[C@@H]4[C@]3(Cc3ccccc3)C2=O)c1` was tested, and the inhibition was 1.18% (inactive).
`COc1ccc(-n2c(SCC(=O)Nc3ccc4cn[nH]c4c3)nnc2-c2cccnc2)cc1` was tested, and the inhibition was 2.47% (inactive).
For `COc1cccc(NC(=O)C/C(C)=N/NC(=O)C2CCCCC2)c1`, the inhibition was -3.38% (inactive).
`S=C(NCc1ccc(Cl)cc1)NC12CC3CC(CC(C3)C1)C2` was tested, and the inhibition was 14.9% (active).
`COC(=O)CC1CCc2cc(C)cc(C(CC(C)C)NC(=O)[C@H](CC(C)C)NC(=O)OCc3ccccc3)c2O1` (stereo not given in full) was tested, and the inhibition was -2.33% (inactive).
In the case of `O=C(NC1CCCCN(Cc2ccc(Cl)cc2)C1=O)c1ccc(Br)cc1` (stereo not given), the inhibition is reported as 5.04% (inactive).
For `COC(=O)c1cccc(Cn2ccc3ccc(-c4ccc5ccn(C(=O)C6CCCCC6)c5c4)cc32)c1`, the inhibition was -4.69% (inactive).
`COC(=O)C1CN(Cc2ccc(F)cc2)CCS(=O)(=O)N1Cc1ccc(Cl)cc1` (stereo not given) was tested, and the inhibition was -3.73% (inactive).
For `COc1ccc(-c2cc(C3CCN(c4ncccc4[N+](=O)[O-])CC3)[nH]n2)cc1`, the inhibition was 9.29% (active).
In the case of `CCC(C)(C)c1ccc(Oc2ccc(NC(=O)COC(=O)C3=COCCO3)cc2)cc1`, the inhibition is reported as 15.7% (active).
`COc1cccc(C2CC(c3cccs3)=NN2C(=O)CSC2=NCCS2)c1OC` (stereo not given) was tested, and the inhibition was -4.82% (inactive).
With `COC(=O)[C@H](C(C)C)N1CCc2nnn(Cc3ccc(C)cc3)c2-c2ccccc2S1(=O)=O` the inhibition was 2.97% (inactive).
In the case of `CCCNC(=O)C1CC(=O)N(c2ccc(OCc3ccccc3)cc2)C1` (stereo not given), the inhibition is reported as -1.62% (inactive).
For `C[C@H](NC(=O)c1nc[nH]c1C(=O)NCC(=O)OC(C)(C)C)C(=O)OCc1ccccc1`, the inhibition was 0.33% (inactive).
For `CCCOc1ccc(Oc2c(Cl)cnn(Cc3cccc4ccccc34)c2=O)cc1`, the inhibition was -6.8% (inactive).
With `CC(C)CNC(=O)OCc1cn(Cc2ccc(F)cc2)nn1` the inhibition was 3.83% (inactive).
In the case of `CCC(C)(C)NC(=O)C(c1cccn1C)N(Cc1ccc(C)cc1)C(=O)Cn1nnc2ccccc21` (stereo not given), the inhibition is reported as 0.71% (inactive).
`O=C(Cc1ccc(Cl)c(Cl)c1)Nc1ccc(SC(F)F)cc1` was tested, and the inhibition was 8.77% (active).
In the case of `COC(=O)[C@]12C[C@H](CC(=O)NCc3ccccc3)C(=O)N(CCc3ccc(OC)c(OC)c3)C1=C[C@H](C(C)(C)C)O[C@@H]2C`, the inhibition is reported as 7.1% (inactive).
`C=C(C)C#CC(Cc1ccccc1)N(CC1CC1)/C(N)=N/C(=O)OCc1ccccc1` (stereo not given) was tested, and the inhibition was -26.4% (inactive).
With `COc1ccc(NS(=O)(=O)c2ccc(O)c(C(=O)OCC(=O)NC3CCCCC3)c2)cc1` the inhibition was -2.64% (inactive).
With `COc1cccc(/C=N/NC(=O)c2cccc([N+](=O)[O-])c2)c1OS(=O)(=O)c1ccc(C)cc1` the inhibition was 9.36% (active).
